# KDM5B inh: Primary screen for KDM5B Histone Demethylases FDH-coupled qHTS | hit rate 2.6% among 220,000 | Potency, µM (top dose mostly 57.7 µM), usual class: inhibitors | KDM5B demethylase, FDH-coupled NADH fluorescence (FDH is formaldehyde dehydrogenase); also: nearly all actives have a fitted effect of over 70% in size
#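 Inhibition is measured as reduced NADH fluorescence generation from FDH coupling to formaldehyde release. Truncated KDM5BΔAP at 200 nM final acts on H3K4me3 peptide (12.5 µM in substrate mix) in pH 7.5 HEPES buffer with Tween-20, 30 min, room temperature.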
# IP6K1 inhibitor: Primary qHTS assay for small molecule inhibitors of Inositol hexaphosphate kinase 1 (IP6K1) | Inositol hexakisphosphate kinase 1 (Homo sapiens), Q92551 | IP6K1 kinase, ADP-Glo luminescence, 2 h; hits give low values | activity change, % (series mostly up to about 58 µM) | hit rate 0.81% among 140,000 | AID 1645851, 2021; in the data active = activity change below about -25%
# Target sequence (Q92551 whole entry, looked up): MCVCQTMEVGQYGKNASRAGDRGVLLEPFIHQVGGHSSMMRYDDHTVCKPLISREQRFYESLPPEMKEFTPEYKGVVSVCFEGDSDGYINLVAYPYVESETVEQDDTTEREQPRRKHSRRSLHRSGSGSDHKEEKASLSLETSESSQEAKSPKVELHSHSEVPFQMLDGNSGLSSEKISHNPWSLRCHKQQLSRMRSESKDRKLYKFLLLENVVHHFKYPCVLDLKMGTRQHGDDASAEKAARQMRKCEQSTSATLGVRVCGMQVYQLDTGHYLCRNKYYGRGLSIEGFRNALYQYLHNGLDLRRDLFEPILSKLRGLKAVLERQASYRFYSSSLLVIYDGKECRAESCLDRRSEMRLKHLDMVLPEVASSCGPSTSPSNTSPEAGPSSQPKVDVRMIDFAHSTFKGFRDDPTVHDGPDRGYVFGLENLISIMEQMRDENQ
#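 ADP-Glo luminescence measures ADP made by human IP6K1 during a 2 h RT reaction with ATP/IP6 (mix at 1.3 mM/130 uM); top library doses 57.5 and 19.1 uM final.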
# A number is an active result; i = inactive; ? = inconclusive; nt = no result given; ! = not confirmed by another sample. Compounds with a hit are over-represented: about 2.8% of the library has one in this group of screens.
SMILES,KDM5B inh,IP6K1 inhibitor
N#C/C(=C/c1ccccc1Cl)c1nc2ccccc2c(=O)[nH]1,i,i
COCCNc1ncnc2c1CN(C1CCNCC1)C(=O)CN2C,50µM,i
CC(=O)Oc1c(-c2ccc(NC(=O)c3ccco3)cc2)c(C2CC2)nn1-c1cccc(C)c1,32µM,i
CC(C)NC(=O)c1nc(-c2cccc(C(F)(F)F)c2)c2cnccn12,31.6µM,i
CCn1ccnc1CN(C)C(=O)c1cc(-c2cnc(N)nc2)nc2c(C)cccc12,28.2µM,i
O=C(NCC(=O)N1CCC(c2ccccc2)CC1)c1cccc(-c2ccc(C(F)(F)F)cc2)c1,nt,i
COc1ccccc1C(=O)N1CCCC2(CN[S+](=O)([O-])c3cccnc3N2)C1 (configuration not stated),nt,i
COc1ccc(C(=O)N2CCC(Oc3ccc(-c4noc(C5CC5)n4)cc3)C2)cn1 (configuration not stated),nt,i
O=C(NCc1nnc2ccc(-c3ccccc3)nn12)c1ccccc1OC(F)(F)F,?,i
CC(C)NC(=O)c1nc(-c2cccnc2)c2cnccn12,35.5µM,i
Cn1nccc1CN1CCC2(CC1)CNC(=O)c1ccccc1O2,i,i
CN(C)C[C@@H]1CN(c2ncccn2)C[C@H]1NC(=O)Cc1ccccc1F,31.6µM,i
COC(=O)C(NC(=O)N1CCc2nc3cc(-c4ccccc4)[nH]n3c(=O)c2C1)C(C)C (configuration not stated),25µM,i
CC(C)CNC(=O)c1cc(C2CC2)nc2onc(C3CCCN3)c12 (configuration not stated),?,i
COC[C@@H]1[C@H](C(=O)NCc2ccccc2OC)CCC(=O)N1C,nt,i
O=C(c1ccncc1)N1CCCN(c2ccnc3ccnn23)CC1,nt,i
CC(=O)Nc1cccc(-c2ncc3c(n2)OCCN(CC2CC2)C3=O)c1,32µM,i
CC(C)CNC(=O)NC(=O)C(C)Sc1nc(-c2ccco2)nc2ccccc12 (configuration not stated),i,nt
Cc1ccc(-c2csc(/C=C/c3ccc(C(F)(F)F)cc3)n2)cc1,i,nt
O=C(NCCc1ccc(Cl)cc1)C1CCN(Cc2ccccc2-c2cccnc2)CC1,nt,i
COc1ccc(CN2CC[C@H](c3nc4ccc(OC)cc4[nH]3)C2)cc1,i,i
O=C(NCc1cccc(C(F)(F)F)c1)C1CN(C2CCCCC2)C(=O)N1 (configuration not stated),nt,i
O=C(Cc1c[nH]c2ncc(-c3ccccc3)cc12)N1CC[S+](=O)([O-])CC1,35µM,i
Cc1cn2nc(C(=O)Nc3ccc(OC(F)(F)F)cc3)cc2c(N2CCSCC2)n1,25µM,i
CC1(CCCCc2ccccc2)COc2ccc(C(=O)NCc3cccnc3)cc2N1 (configuration not stated),28µM,i
SMILES,KDM5B inh,IP6K1 inhibitor
O=S(=O)(c1ccccc1)c1nc(-c2ccco2)oc1SCc1ccc(F)cc1,?,i
COc1cccc2sc(NC(=O)c3ccc4c(c3)OCCN(C3CCC3)C4)nc12,35µM,i
O=C1CCN(CC(O)COc2ccccc2)c2ccc(F)cc2CN1C1CCCC1 (configuration not stated),nt,i
Cn1cnc2cc(-c3ccc(CO)cc3)cc(C(=O)NCc3cccnc3)c21,?,i
CC(C)=CCC1(CO)CCCN(Cc2cc(=O)n3cc(C)sc3n2)C1 (configuration not stated),28µM,i
Cc1cc2c(cc1C(=O)N[C@H](c1ccccn1)C1CC(O)C1)OCCO2 (some centres not stated),i,i
O=C(NCc1nnc2n1C(C(=O)O)CC2)c1ccccc1 (configuration not stated),100µM,i
O=C(Cc1c[nH]c2ncc(-c3ccccc3C(F)(F)F)cc12)N1CCOCC1,?,i
CC1(CCCCc2ccccc2)COc2ccc(C(=O)Nc3cccnc3)cc2N1 (configuration not stated),28µM,i
COc1ccc(NC(=O)N2CCc3c(nc4cc(-c5ccccc5)[nH]n4c3=O)C2)c(C)c1,20µM,i
Cc1[nH]c2ccccc2c1C(=O)C(=O)N1CCN(C2CC2)CC1,i,nt
C[S+](=O)([O-])c1ccc(-c2cnc3[nH]cc(CC(=O)N4CCOCC4)c3c2)cc1,?,i
COc1cc(NC(=O)c2cc3c(N4CCSCC4)nc(C)cn3n2)cc(OC)c1OC,22µM,i
COc1cccc(NC(=O)c2cc(-c3ccc(C(F)(F)F)cc3)nc3c2cnn3C)c1,nt,i
COCCn1c(SCC(=O)c2ccc3c(c2)CCC3)nnc1-c1ccc(Cl)cc1,i,nt
COc1ccccc1CCC(=O)N[C@@H]1CN(c2ccncn2)C[C@H]1CO,i,i
O=C(Nc1ccc(Cc2nc3ccccc3s2)cc1)C1CC=CCC1 (configuration not stated),i,nt
O=C(NCc1ccc(Cl)cc1)c1ccn2nccc2c1,35.5µM,i
Cn1cnc2cc(-c3ccc(F)cc3)cc(C(=O)NCCN3CCOCC3)c21,?,i
COc1ccccc1-c1ccc(CN2CCCCC2C(=O)Nc2ccccc2F)cc1 (configuration not stated),nt,i
O=C(NCc1cccc(C(F)(F)F)c1)c1nc2sccn2c1-c1cccc(C(F)(F)F)c1,nt,i
Cc1ccccc1-c1cnc2[nH]cc(CC(=O)N3CCOCC3)c2c1,35µM,i
CCN(CC)C(=O)[C@@H]1CCC[C@@H](NC(=O)c2ccc(C#N)cc2)CN(C)C(=O)C1,i,i
COc1cccc(-c2nn(-c3ccccc3)c(OC(C)=O)c2-c2ccc(NC(=O)c3ccco3)cc2)c1,?,i
Cc1noc(C)c1-c1cc2c(cc(C)n2CCN(C)C)c(-c2cccc(O)c2)n1,i,i
SMILES,KDM5B inh,IP6K1 inhibitor
O=C(CN1C(=O)CNC1=O)N[C@H](c1ccc2c(c1)CCO2)C1CC(O)C1 (some centres not stated),i,i
CC(=O)N1CCN(C(=O)C(=O)Nc2cccc3[nH]ccc23)CC1,i,nt
COc1cc(CNC(=O)c2cc(-c3ccc(F)cc3)cc3ncn(C)c23)ccn1,32µM,i
Cn1ncc2c(C(=O)C3CCN(Cc4ccccc4)CC3)cc(-c3ccccc3C(F)(F)F)nc21,nt,i
Cc1sc(NC(=O)CC(C)C)c(C#N)c1C,i,nt
Cn1ncc2c(C(=O)NCc3ccc4c(c3)OCO4)cc(-c3ccccc3)nc21,nt,i
COc1ccccc1CNC(=O)C1CCN(C(=O)c2ccc(-c3cncnc3)cc2)CC1,nt,i
Cc1cc(-c2ccc(C)c(S(=O)(=O)N(Cc3cccs3)C(C)C)c2)on1,?,i
O=C(c1ccc(Cl)cc1)N1CCN(c2nccc(Nc3ccccc3Cl)n2)CC1,nt,i
COc1ccc(C)cc1-c1nccc2c(=O)cc(-c3cnn(C)c3)oc12,i,i
CCCc1noc(-c2ccn3c(CNC(=O)c4ccc(OC)cc4)nnc3c2)n1,?,i
CCOC(=O)c1ccc(S(=O)(=O)Nc2ccccc2-c2nnc3n2CCCCC3)cc1,i,nt
C[S+](=O)([O-])c1ccc(-c2nccc3c(=O)cc(-c4ccncc4)oc23)cc1,32µM,i
Cn1nc(C2CCCC2)cc1NC(=O)c1ccc(C(F)(F)F)cc1,nt,i
COC(=O)[C@@H]1Cc2c([nH]c3ccccc23)[C@H]2C[C@@H](NCc3cccnc3)C[C@@H](c3ccccc3)N21,?,i
O=C(c1ccc(F)cc1)N1CCN(Cc2ccccc2-c2cccnc2)CC1,nt,i
O=C(Cc1ccccc1)N1C[C@@H](CO)[C@@H]2Oc3ccc(Cl)cc3[C@@H]21,nt,i
O=C(Nc1cccc(-c2ccc(N3CCOCC3)nn2)c1)Nc1cccc(C(F)(F)F)c1,i,i
COc1cc(C2CC(=O)Nc3nc(-c4ccccc4)[nH]c(=O)c32)cc(OC)c1O (configuration not stated),i,nt
